Test results as given in the supplement of paper PMC12494721.
Counter-ions that a name gives are not always drawn.

tested on: Klebsiella aerogenes DSM 30053; assay: fold change of Cadaverine concentration vs plate DMSO controls (fold change (ratio)); higher = more amine produced, active = hit call of the paper (significant change in both replicates, either direction); details: incubation time: 27 h, anaerobic, 37 °C;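 for the amine columns active = adjusted P below 0.05 in both replicates with a change the same way and a mean fold change under 0.8 or over 1.25; inactive = the rest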
In short: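 Extracts of whole anaerobic mGAM cultures were analysed for amines by LC–triple-quadrupole MS with dynamic MRM and external calibration curves, with drift corrected within batch. Four gut strains were grown at 37 °C for 27 h in 80 µL wells with compounds at 20 µM final, sweeteners at 50 µM final. Each value expresses fold change over plate DMSO controls. The average of 2 biological replicates is shown.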

Fold change of Cadaverine concentration, inactive:
C[C@]12CCC(=O)C=C1C=C[C@@H]1[C@@H]2CC[C@@]2(C)[C@H]1CC[C@@]21CCC(=O)O1 [Canrenone] (20 µM) 1.02
CCN(CCO)CCCC(C)Nc1ccnc2cc(Cl)ccc12 (stereo not given) [Hydroxychloroquine sulfate] (20 µM) 0.982
C[C@@H](O)[C@H]1C(=O)N2C(C(=O)O)=C(S[C@@H]3CN[C@H](C(=O)N(C)C)C3)[C@H](C)[C@H]12 [Meropenem] (20 µM) 1.11
COc1cc(C(=O)OCCCN2CCCN(CCCOC(=O)c3cc(OC)c(OC)c(OC)c3)CC2)cc(OC)c1OC [Dilazep dihydrochloride] (20 µM) 1.01
CCOC(=O)n1ccn(C)c1=S [Carbimazole] (20 µM) 1
CCOC(=O)CC(=O)N1CCSC1COc1ccccc1OC (stereo not given) [Moguisteine] (20 µM) 0.987
CN[C@@H]1[C@@H](O[C@H]2O[C@H](CO)[C@@H](N)[C@H](O)[C@H]2O)OC2C[C@@H](N)[C@@H](O[C@H]3[C@H](O)[C@@H](O)[C@H](N)C[C@@H]3N)OC2[C@@H]1O (stereo not given in full) [Apramycin] (20 µM) 1.02
Cc1c(OCC(F)(F)F)ccnc1C[S+]([O-])c1nc2ccccc2[nH]1 (stereo not given) [Lansoprazole] (20 µM) 1.01
Cn1c(=O)cc(N2CCC[C@@H](N)C2)n(Cc2ccccc2C#N)c1=O [Alogliptin benzoate] (20 µM) 1.01
Nc1nc(F)nc2c1ncn2[C@@H]1O[C@H](CO)[C@@H](O)[C@@H]1O [Fludarabine] (20 µM) 1.02
